Experimental findings from PubChem BioAssay (EPA / NIEHS) are described below.

The nature of assay [1]: Tanguay_ZF_120hpf_AXIS_legacy: (Legacy) Oregon State University Tanguay Lab 120 Hour Post-fertilization zebrafish Assay for Body Axis Malformation (AID 2283635). In outline:
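Each dechorionated embryo was exposed alone from 6 hpf, with DMSO at 0.64% (vol/vol) and trimethyltin chloride 5 uM as positive control. Axis malformation was recorded at 120 hpf unless the embryo had died.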

Assay [2] in a line: Tanguay_ZF_120hpf_EYE_legacy: (Legacy) Oregon State University Tanguay Lab 120 Hour Post-fertilization zebrafish Assay for Eye Malformation (AID 2283636).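 Further: binary presence or absence of eye malformation scored by brightfield in 120 hpf larvae.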 Summed up: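 Dechorionated Tropical 5D zebrafish embryos, one per well from 6 hpf, static exposure to 120 hpf at 28C, 0.64% DMSO. Eye malformation scored present/absent by brightfield; dead embryos not scored.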
Assay [3] is described as follows: Tanguay_ZF_120hpf_JAW_legacy: (Legacy) Oregon State University Tanguay Lab 120 Hour Post-fertilization zebrafish Assay for Jaw Malformation (AID 2283638). In outline:
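Wild-type 5D embryos, chorion removed at 4 hpf, dosed singly from 6 hpf; 28C static, sealed, foil-covered, to 120 hpf. Endpoint: jaw defect yes/no (brightfield); mortality excludes scoring.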

The nature of assay [4]: Tanguay_ZF_120hpf_OTIC_legacy: (Legacy) Oregon State University Tanguay Lab 120 Hour Post-fertilization zebrafish Assay for Otic Vesicle Malformation (AID 2283639). Summed up:
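Otic vesicle malformation is read as a yes/no morphology call at 120 hpf. Exposure is static at 28C with 0.64% (vol/vol) DMSO; embryos that die are excluded from non-mortality endpoints.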

Assay [5] can be described thus: Tanguay_ZF_120hpf_PE_legacy: (Legacy) Oregon State University Tanguay Lab 120 Hour Post-fertilization zebrafish Assay for Pericardial Edema (AID 2283640). Summed up: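 Zebrafish larvae are exposed from early development to 120 hpf at 28C, with 0.64% DMSO final. Each surviving larva receives a yes/no pericardial edema call by brightfield imaging, analysed relative to the DMSO baseline.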

The nature of assay [6]: Tanguay_ZF_120hpf_BRAI_legacy: (Legacy) Oregon State University Tanguay Lab 120 Hour Post-fertilization zebrafish Assay for Brain Malformation (AID 2283641). In outline:
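Static exposure of staged wild-type embryos until 120 hpf, kept at 28C with light excluded and final DMSO of 0.64% (vol/vol). Presence or absence of brain malformation was noted under brightfield; mortality precluded scoring.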

Assay [7] in a line: Tanguay_ZF_120hpf_SOMI_legacy: (Legacy) Oregon State University Tanguay Lab 120 Hour Post-fertilization zebrafish Assay for Somite Malformation (AID 2283647). In outline:
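Somitogenesis defects are recorded as binary calls in whole larvae at 120 hpf after continuous static chemical exposure starting at 6 hpf in dechorionated 5D embryos. DMSO serves as negative control and baseline.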

The nature of assay [8]: Tanguay_ZF_120hpf_PFIN_legacy: (Legacy) Oregon State University Tanguay Lab 120 Hour Post-fertilization zebrafish Assay for Pectoral Fin Malformation (AID 2283648).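 Further: each larva judged yes or no for fin defect by brightfield with dead larvae skipped.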 Summed up:
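Dechorionated Tropical 5D wild-type zebrafish embryos, one per well, statically exposed from 6 to 120 hpf at 28C with 0.64% DMSO final. Pectoral fin malformation scored present/absent by brightfield at 120 hpf; not scored in dead embryos.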

A short description of assay [9]: Tanguay_ZF_120hpf_CFIN_legacy: (Legacy) Oregon State University Tanguay Lab 120 Hour Post-fertilization zebrafish Assay for Caudal Fin Malformation (AID 2283649). Summed up: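 Single dechorionated 5D wild-type embryos are dosed at 6 hpf (final DMSO 0.64%) and held statically at 28C. Caudal fin malformation is recorded as present or absent at 120 hpf under brightfield, excluding dead embryos.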

Assay [10] can be described thus: Tanguay_ZF_120hpf_PIG_legacy: (Legacy) Oregon State University Tanguay Lab 120 Hour Post-fertilization zebrafish Assay for Pigmentation Malformation (AID 2283650). Summed up: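 Dechorionated Tropical 5D wild-type embryos, one per well from 6 hpf, statically exposed at 28C in the dark until 120 hpf, 0.64% DMSO final. Pigmentation scored present/absent by brightfield microscopy; dead embryos not scored; fitted versus DMSO.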

Assay [11] is described as follows: Tanguay_ZF_120hpf_CIRC_legacy: (Legacy) Oregon State University Tanguay Lab 120 Hour Post-fertilization zebrafish Assay for Circulatory Malformation (AID 2283651). Summed up: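 Using wild-type Tropical 5D zebrafish, we exposed dechorionated embryos from 6 to 120 hpf in embryo medium with 0.64% DMSO. Circulatory defects were scored as present or absent; 5uM trimethyltin chloride served as positive control.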

The nature of assay [12]: Tanguay_ZF_120hpf_SWIM_legacy: (Legacy) Oregon State University Tanguay Lab 120 Hour Post-fertilization zebrafish Assay for Swim Bladder Malformation (AID 2283654).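 Further: swim bladder malformation in each larva scored yes or no under brightfield.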 In outline:
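Dechorionated wild-type Tropical 5D zebrafish embryos, one per well from 6 hpf, were statically exposed at 28C until 120 hpf in 0.64% DMSO. Swim bladder malformation scored as present/absent by brightfield microscopy; not scored in dead larvae.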

The nature of assay [13]: Tanguay_ZF_120hpf_TRUN_legacy: (Legacy) Oregon State University Tanguay Lab 120 Hour Post-fertilization zebrafish Assay for Truncated Body (AID 2283655). In outline:
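Single dechorionated zebrafish embryos received test chemical from 6 hpf in 0.64% DMSO, kept at 28C. At 120 hpf, brightfield inspection noted any truncated body.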

Assay [14] is described as follows: Tanguay_ZF_120hpf_NC_legacy: (Legacy) Oregon State University Tanguay Lab 120 Hour Post-fertilization zebrafish Assay for Notochord and Tail Malformation (AID 2283656). In outline:
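Dechorionated 5D zebrafish, 1/well from 6 hpf; static exposure to 120 hpf, 28C, sealed, dark; final DMSO 0.64% v/v. NC scored binary (present/absent); dead embryos not scored. Fit vs DMSO baseline, gain direction.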

Read-out in assay [15]: Broad substrate specificity ATP-binding cassette transporter ABCG2 (Homo sapiens) (UniProt Q9UNQ0)
In words: CLD_ABCG2_6hr: CellzDirect (CLD) Gene Expression Assay for ABC Transporter (ABCG2) at 6 hours (AID 2283660). Summed up:
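Primary human hepatocytes dosed daily with chemicals at multiple concentrations (0.2% DMSO vehicle), harvested 6 h after dosing. ABCG2 mRNA induction read by quantitative nuclease protection assay (qNPA) chemiluminescence; gain of signal fitted against DMSO baseline.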

Read-out in assay [16]: solute carrier (SLC22A6), SLC22A6 (gene 9356)
In words: LTEA_HepaRG_SLC22A6: Life Technologies and Expression Analysis (LTEA) Assay for solute carrier (SLC22A6) using HepaRG (AID 2283653; active means hit-call score of the fitted dose curve at least 0.9, where 1 is the maximum; inactive means score below 0.9). As to conditions: mRNA level, 48 h; actives raise or lower the signal. Summed up: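 Gene-expression endpoint in HepaRG hepatic cells: duplicate 8-point concentration-response, highest 100 uM, 48 h treatment in serum-free medium with 0.5% DMSO. SLC22A6 expression measured by qRT-PCR, normalised to ACTB/GAPDH/POLR2A.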

Read-out in assay [17]: matrix metalloproteinase-1 (MMP1), MMP1 (gene 4312)
Kind of assay: LTEA_HepaRG_MMP1: Life Technologies and Expression Analysis (LTEA) Assay for matrix metalloproteinase-1 (MMP1) using HepaRG (AID 2283658; active means hit-call score of the fitted dose curve at least 0.9, where 1 is the maximum; inactive means score below 0.9). As to conditions: mRNA level, 48 h; actives raise or lower the signal. Summed up: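 In this screen, human liver HepaRG cultures receive each chemical in duplicate for 48 h (top 100 uM, 0.5% DMSO). MMP1 expression is then quantified by TaqMan qRT-PCR with ACTB/GAPDH/POLR2A normalization.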

Assay [18] in a line: Tanguay_ZF_120hpf_SNOU_legacy: (Legacy) Oregon State University Tanguay Lab 120 Hour Post-fertilization zebrafish Assay for Snout Malformation (AID 2283637). In outline: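 Dechorionated tropical 5D wild-type zebrafish embryos exposed statically from 6 to 120 hpf at 28C, one per well, in 0.64% DMSO. Snout malformation scored as present/absent by brightfield at 120 hpf; dead embryos not scored.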

Read-out in assay [19]: kallikrein-3 (KLK3), KLK3 (gene 354)
In words: LTEA_HepaRG_KLK3: Life Technologies and Expression Analysis (LTEA) Assay for kallikrein-3 (KLK3) using HepaRG (AID 2283652; active means hit-call score of the fitted dose curve at least 0.9, where 1 is the maximum; inactive means score below 0.9). As to conditions: mRNA level, 48 h; actives raise or lower the signal. Summed up:
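Differentiated human HepaRG cells in serum-free induction medium exposed 48 h in duplicate, eight-point half-log series from 100 uM in 0.5% DMSO. KLK3 mRNA by qRT-PCR, normalised to ACTB, GAPDH, POLR2A; bidirectional fit versus DMSO.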

Results filed as inconclusive are left out. Active and inactive are the calls of the source. How the source made its calls, unless noted: active means hit-call score of the fitted dose curve at least 0.9, where 1 is the maximum; inconclusive means response in the unintended direction; inactive means score below 0.9.

Broad substrate specificity ATP-binding cassette transporter ABCG2 (Homo sapiens), sequence (Q9UNQ0 whole entry, looked up): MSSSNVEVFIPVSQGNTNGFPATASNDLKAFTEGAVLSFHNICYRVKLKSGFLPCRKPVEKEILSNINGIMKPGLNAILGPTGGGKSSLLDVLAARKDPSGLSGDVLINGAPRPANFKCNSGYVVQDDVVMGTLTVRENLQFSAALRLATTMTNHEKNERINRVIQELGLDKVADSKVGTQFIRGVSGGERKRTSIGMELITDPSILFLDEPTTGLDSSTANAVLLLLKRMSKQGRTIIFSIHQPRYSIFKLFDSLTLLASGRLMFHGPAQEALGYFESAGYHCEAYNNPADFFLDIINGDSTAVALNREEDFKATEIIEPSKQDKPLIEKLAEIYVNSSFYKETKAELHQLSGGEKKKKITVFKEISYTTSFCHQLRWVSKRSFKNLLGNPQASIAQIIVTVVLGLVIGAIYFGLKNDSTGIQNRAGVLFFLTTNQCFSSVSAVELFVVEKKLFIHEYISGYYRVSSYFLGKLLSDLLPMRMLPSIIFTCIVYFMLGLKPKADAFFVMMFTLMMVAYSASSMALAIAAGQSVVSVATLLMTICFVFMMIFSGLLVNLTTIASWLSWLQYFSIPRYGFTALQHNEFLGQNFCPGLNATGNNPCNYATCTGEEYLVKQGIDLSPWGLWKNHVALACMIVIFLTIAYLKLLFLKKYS

Turning to `O=[N+]([O-])c1c(Cl)c(Cl)c(Cl)c(Cl)c1Cl`, the compound was called inactive in assay [1], in assay [2], in assay [3], in assay [4], in assay [5] and in assay [6]. The call in assay [7], in assay [8], in assay [9], in assay [10], in assay [11] and in assay [12] was inactive. For the same compound, the outcome in assay [13], in [14] and in assay [15] was inactive.
For the compound `O=[N+]([O-])/N=C1\NCCN1Cc1ccc(Cl)nc1`, the call in assay [1], in [2], in assay [3], in assay [4], in assay [5] and in assay [6] was inactive. Moreover, the result in assay [7], in assay [8], in assay [9], in assay [10], in assay [11] and in assay [13] was inactive. The compound was called inactive in assay [14] and in assay [15].
Broadly, the AC50 is the concentration giving half of the maximal activity seen. As to `CCCN(CCOc1c(Cl)cc(Cl)cc1Cl)C(=O)n1ccnc1`, the compound was called inactive in assay [1], in [2], in [3], in assay [4], in [5] and in assay [6]. The call in assay [7], in assay [8], in assay [9], in assay [10], in assay [11] and in assay [16] was inactive. Moreover, the compound was called inactive in [12], in assay [13] and in [14]. For the same compound, the AC50 in [17] is 69.2 µM (active).
Consider `CCC(C)(C)C(=O)OC1=C(c2ccc(Cl)cc2Cl)C(=O)OC12CCCCC2`, for which the call in assay [1], in assay [2], in assay [18], in assay [3], in [4] and in assay [5] was inactive. Moreover, the result in assay [7], in assay [8], in [9], in [10], in assay [11] and in [12] was inactive. In addition, the compound was called inactive in assay [13] and in assay [15].
Take `COP(=S)(OC)Oc1ccc([N+](=O)[O-])cc1`: the call in assay [1], in assay [2], in [3], in assay [4], in assay [5] and in assay [6] was inactive. Moreover, the result in assay [7], in [8], in assay [9], in [10], in assay [11] and in [12] was inactive. The compound was classed as inactive in assay [13], in [14] and in assay [15].
With `CNC(=O)Oc1cccc(N=CN(C)C)c1`, the outcome in [1], in assay [2], in assay [3], in assay [4], in assay [5] and in assay [6] was inactive. The result in assay [7], in [8], in assay [9], in [13], in [14] and in assay [15] was inactive.
In the case of `CNC(=O)/C=C(\C)OP(=O)(OC)OC`, the compound was called inactive in assay [1], in assay [2], in assay [3], in [4], in assay [5] and in assay [6]. Also, the compound was called inactive in assay [7], in [8], in [10], in assay [11], in [12] and in [13]. In addition, the outcome in assay [14] and in assay [15] was inactive.
With `C[C@H]1[C@H](c2ccc(Cl)cc2)SC(=O)N1C(=O)NC1CCCCC1`, the outcome in assay [1], in [2], in assay [3], in assay [4], in [5] and in assay [6] was inactive. In addition, the compound was classed as inactive in [7], in assay [8], in assay [9], in [10], in assay [12] and in assay [13]. Also, the compound was called inactive in assay [14] and in assay [15].
`Oc1ccc(Cl)cc1Cc1ccccc1`: the compound was classed as inactive in [1], in assay [2], in assay [3], in assay [4], in assay [5] and in assay [6]. The result in assay [7], in [8], in assay [9], in assay [10], in assay [11] and in assay [12] was inactive. Also, the call in assay [13], in [14] and in assay [15] was inactive.
With `CCOC1Oc2ccc(OS(C)(=O)=O)cc2C1(C)C` (stereo not drawn), the call in [1], in [2], in assay [3], in assay [4], in [5] and in [6] was inactive. Also, the outcome in assay [7], in assay [8], in [9], in [10], in assay [11] and in [19] was inactive. The compound was classed as inactive in assay [16], in assay [12], in assay [13] and in [17].
For `COc1nn(CSP(=S)(OC)OC)c(=O)s1`, the result in [1], in assay [2], in [3], in assay [4], in assay [5] and in [6] was inactive. Further, the call in assay [7], in [8], in assay [9], in [10], in assay [12] and in assay [13] was inactive. Moreover, the compound was classed as inactive in assay [14].
